Assay results as given in PubChem BioAssay (NCATS).
Records with an inconclusive call do not appear. A number with no mark means an inactive call. The call rests on the fitted dose curve; in most records, active means well fitted activation curve with a large enough effect; inconclusive means small, poorly fitted or top-dose-only effect; inactive means flat fitted curve, though single readings scatter.

assay: Cellular Toxicity (caspase-3) Jurkat (AID 655); settings: Jurkat caspase-3 activation, luminescence; caspase-3 activation: at 92.2 µM (top of the series), DMSO = 0%, tamoxifen = 100%;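 further: cells exposed to compound for 16 h at 37 °C before reading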
Text: NIH Chemical Genomics Center [NCGC]
NIH Molecular Libraries Screening Centers Network [MLSCN]
National Institutes of Environmental Health Sciences [NIEHS]
National Toxicology Program [NTP]
We have developed a 1536-well cell-based assay for quantitative high throughput screening (qHTS) against a number of cell lines to determine in vitro caspase 3/7 of small molecules. This particular assay uses the Jurkat cell line which is derived from human T cell leukemia.
NCGC Assay Protocol Summary:
The Caspase-Glo 3/7 assay (Promega) is a homogeneous method to measure caspase-3 and caspase-7 activities in cultured cells. The quantitation of caspase 3/7 activity is based on the cleavage of a peptide-aminoluciferin substrate. After caspase cleaves the substrate the free aminoluciferin is liberated and serves as the substrate of luciferase, which generates the light. The luminescent signal is proportional to amount of caspase 3/7 activity present.
Using the Caspase-Glo 3/7 assay, the amount of caspase 3/7 activity was measured in the Jurkat cell line with complete culture medium following compound treatment for 16 hours. The assay was performed in opaque white 1536-well plates. In the screen, tamoxifen and doxorubicin were used as positive controls. Library compounds were measured for their ability to cause the activation of caspase 3/7 in the cell line, as reflected by an increase in luminescence signal, in a concentration-dependent manner. Data were normalized to the controls for basal activity (DMSO only) and 100% stimulation (100 uM tamoxifen). AC50 values were determined from concentration-response data modeled with the standard Hill equation.
qHTS protocol for caspase 3/7 assay in Jurkat cells
[Step] [Parameter] [Value] [Description]
1. Reagent; 5 uL; 5000 Jurkat cells/well
3. Controls; 23 nL; Tamoxifen 0.23 uM to 100 uM & Doxorubicin 7.0 pM to 100 uM
4. Time; 16 hr; 37 °C incubation
5. Reagent; 5 uL; Caspase-Glo 3/7 reagent
6. Time; 20 min; Room Temperature
7. Detection; Luminescence; Viewlux plate reader
Keywords: caspase 3/7, apoptosis, Jurkat cell line, luminescence, NTPHTS, NTPHTS_NCGC, NIEHS, EPA, DSSTox, MLSMR, MLSCN, NIH Roadmap, qHTS, NCGC

Row | Structure (SMILES) | caspase-3 activation [%]
1 | C=C(C)C(N)=O | -0.182
2 | Cc1cccc(C(=O)O)c1 | -6.77
3 | O=C(Cl)c1c(Cl)cccc1Cl | 2.4
4 | CCC(C)=O | -0.0185
5 | Cc1cccc2ccccc12 | -1.75
6 | CC(=O)c1ccc([N+](=O)[O-])cc1 | 0.818
7 | Cc1ccc(C)c(N)c1 | 0.403
8 | Fc1ccccc1 | 0.771
9 | ICCc1ccccc1 | 0.274
10 | BrC/C=C/CBr | 1.67
11 | CC(=O)Nc1ccc(N)cc1 | 0.0249
12 | CCOCC(=O)O | -1.08
13 | O=C(O)c1ccccc1[N+](=O)[O-] | -0.644
14 | CCCCC(CC)COCC1CO1 (stereo not given) | -3.18
15 | COc1ccc(OC)cc1 | 0.323
16 | O=C1CCCCC1 | 1
17 | Nc1cccc(C(F)(F)F)c1 | -0.253
18 | CCN(CC)c1cccc(O)c1 | 0.712
19 | FB(F)F | 1.14
20 | CCCCN(CCO)CCCC | -0.474

Row | Structure (SMILES) | caspase-3 activation [%]
21 | OCCO | 1.1
22 | C1CCC2OC2C1 (stereo not given) | 0.319
23 | CCOc1ccccc1N | 0.926
24 | CSc1ccc(C=O)cc1 | 1.05
25 | Cc1ccc2cccnc2c1 | -0.667
26 | Cc1cccc(C)c1[N+](=O)[O-] | 0.339
27 | CC(C)Nc1ccccc1 | 2.39
28 | Nc1cccc(S(=O)(=O)O)c1 | -0.29
29 | c1ccc2c(c1)ccc1ncccc12 | 3.47
30 | CCCC(Cl)CCCC(Cl)CCC(Cl)CCC(Cl)CCC(Cl)CCCC(Cl)CCC (stereo not given) | -0.794
31 | OC1CCCC1 | 0.809
32 | Cc1ccc2ncccc2c1 | 0.555
33 | CCCCCCC(=O)O | 0.927
34 | O=Cc1ccc(CO)o1 | -0.436
35 | O=[N+]([O-])c1ccc(NCCO)c(OCCO)c1 | 3.12
36 | CCCCCO | -0.274
37 | CN(C)c1cccc(O)c1 | -0.572
38 | CCCCC(C=O)CC (stereo not given) | -0.967
39 | Cc1ccc(C)c([N+](=O)[O-])c1 | 1.04
40 | C=Cc1ccccc1C=C | -0.124
